Assay results taken from PubChem BioAssay (NCI).
The panel holds about 83,000 compounds, 20% with a hit somewhere; the sample as a whole holds those more often.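 Note: values are percent growth. 100 is the growth of untreated cells, values between 100 and 0 indicate rising inhibition; between -100 and 0 indicates cell death.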 Values without a mark were called inactive. Calls of active or inactive are those of the source. How the source made its calls: active means growth percent below 10; inactive means the rest.

How the values were obtained:
Assay in all cases: NCI-60 one-dose screen, 48 h (100 = growth as untreated, 0 = no growth, -100 = all killed)
Conditions in all cases: 10 µM unless noted
T-47D breast = tested on: T-47D breast
BT-549 breast = tested on: BT-549 breast
MDA-MB-435 melanoma = tested on: MDA-MB-435 melanoma
SW-620 colon = tested on: SW-620 colon
MCF7 breast = tested on: MCF7 breast
HCT-116 colon = tested on: HCT-116 colon
HCC-2998 colon = tested on: HCC-2998 colon
KM12 colon = tested on: KM12 colon

| Structure (SMILES) | growth (T-47D breast) | growth (BT-549 breast) | growth (MDA-MB-435 melanoma) | growth (SW-620 colon) | growth (MCF7 breast) | growth (HCT-116 colon) | growth (HCC-2998 colon) | growth (KM12 colon) |
| --- | --- | --- | --- | --- | --- | --- | --- | --- |
| Cc1onc2c(-c3ccccc3)n[nH]c(=O)c12 | 83.3% | 67.7% | 96.9% | 111% | 89.8% | 104% | 94.8% | 107% |
| CC(=O)N1N=C(c2ccc(Nc3nc(Nc4ccc(F)cc4)nc(Nc4ccc(Cl)cc4)n3)cc2)CC1c1ccc(Cl)cc1 (stereo not drawn) | 68.1% | 122% | 115% | 105% | 91% | 86.4% | 96.8% | 108% |
| O=C(CCc1nnc(-c2c(Cl)cccc2Cl)o1)c1nc2ccccc2[nH]1 | 52% | 56.3% | -0.531% (active) | 35.8% | 44.7% | 22.1% | 65.9% | 28.7% |
| Cc1c(C(=O)/C=C/Nc2c(Cl)cc(S(N)(=O)=O)cc2Cl)sc2nc3ccccc3n12 | 97.8% | 102% | 103% | 101% | 102% | 105% | 124% | 101% |
| COc1ccc2c(c1)/C(=C/c1sc(=S)n(Cc3ccco3)c1O)C=N2 | 45.3% | 7.24% (active) | -32.7% (active) | 28.1% | 21.8% | 11.9% | 44.7% | 23.9% |
| c1ccc2cc(C[n+]3ccn(CCCCCCn4cc[n+](Cc5ccc6ccccc6c5)c4)c3)ccc2c1 | 38.5% | 9.69% (active) | 59.2% | 95.5% | 49.8% | 45.2% | 59.4% | 41.2% |
| O=c1[nH]c2c(ccc3cnccc32)c2c1CCC2 | -7.41% (active) | -51.7% (active) | -60.1% (active) | -11.9% (active) | -4.54% (active) | 4.41% (active) | -51.8% (active) | -17.9% (active) |
| Cc1cc(N2CCCC2)nc(N(CCCNc2ccnc3cc(Cl)ccc23)Cc2ccccn2)n1 | 68.6% | 64.9% | 19.1% | 44.5% | 47.3% | 16.3% | 79.5% | 63.8% |
| CCCCOc1nc2c(C)cccc2cc1-c1cc(-c2ccc(Cl)cc2)nc(-c2ccc(Cl)cc2)c1 | 99% | 101% | 102% | 98.4% | 96.9% | 99.5% | 108% | 97.7% |
| COc1ccc(/C=C/c2c(C(=O)/C=C/c3ccc(C(F)(F)F)cc3)c(C)nc3ccccc23)cc1 | -13.3% (active) | -14.2% (active) | -56.5% (active) | -42.3% (active) | 1.41% (active) | -67.8% (active) | -77% (active) | -67.6% (active) |
| Cc1cc(=O)oc2cc(OC(=O)CN3CCN(C)CC3)ccc12 | 102% | 114% | 100% | 96.2% | 93.1% | 95.8% | 108% | 99.5% |
| COc1cccc2c(=O)c3c(sc12)c(NCCCN)nc1ccccc13 | 82.6% | 90.4% | 33.9% | -48.7% (active) | 24.9% | -73.9% (active) | -57.3% (active) | 13% |
| CC(=O)OC[C@H]1OC(Sc2sc(C(=O)c3ccc(C)cc3)c(N)c2-c2nc3ccccc3s2)[C@H](OC(C)=O)[C@@H](OC(C)=O)[C@@H]1OC(C)=O (stereo partly drawn) | 69.7% | 83.4% | 77.4% | 53.4% | 73.6% | 39.3% | 94.2% | 80.6% |
| COc1cc(/C=N/NC(=O)c2ccc(C)nc2)cc(OC)c1OC | 104% | 105% | 109% | 95.6% | 103% | 110% | 106% | 97.8% |
| COc1ccc(-c2conc2-c2ccccc2)cc1 | 52.8% | 29.6% | -45.4% (active) | 19.8% | 16% | 12.3% | 19.5% | 9.21% (active) |
| C=C(C)[C@@H]1CC[C@]2(N=C=O)CC[C@]3(C)[C@H](CC[C@@H]4[C@@]5(C)Cc6c([nH]c7ccccc67)C(C)(C)[C@@H]5CC[C@]43C)[C@@H]12 | 62.4% | 84.3% | 86.4% | 78% | 39.5% | 11.6% | 98.4% | 70.5% |

| Structure (SMILES) | growth (T-47D breast) | growth (BT-549 breast) | growth (MDA-MB-435 melanoma) | growth (SW-620 colon) | growth (MCF7 breast) | growth (HCT-116 colon) | growth (HCC-2998 colon) | growth (KM12 colon) |
| --- | --- | --- | --- | --- | --- | --- | --- | --- |
| Cc1ccc(C2CC(c3ccc(Nc4ccnc5cc(Cl)ccc45)cc3)=NN2C=O)cc1 (stereo not drawn) | 38.3% | 56.8% | 16.3% | 68% | 35.2% | 57.6% | 53.2% | 50.2% |
| O=C1/C(=C/c2ccc(F)cc2)Sc2c(Br)cccc21 | 43.4% | 87% | 102% | 89.4% | 20.1% | 85.8% | 99.3% | 86% |
| NCCOc1ncccc1/C=C1\c2ccccc2-c2ccc(C(F)F)cc21 | 51.5% | 87.3% | 82.3% | 38.4% | 21.6% | 42.1% | 24.2% | 78.8% |
| COC(=O)C(Cc1ccccc1)NC(=O)NC(=O)NC(=O)CI (stereo not drawn) | 59.3% | 79% | 24.4% | -28.4% (active) | 41.3% | 94.5% | 95.9% | 96.7% |
| NS(=O)(=O)c1ccc(-n2nc(-c3ccc(Cl)cc3)c3ccccc3c2=O)cc1 | 76.8% | 157% | 112% | 105% | 88.6% | 88.2% | 107% | 97.1% |
| S=c1nc(-c2ccccc2)oc(=NC2CCCCC2)n1C1CCCCC1 | 35.4% | 82.4% | 67.9% | 5.42% (active) | 12.7% | 18.5% | 73.7% | 10.7% |
| O=c1ccc(N=Nc2ccccc2)ccc1Cl | 42.4% | 135% | 40.6% | -3.18% (active) | 17.6% | 13.7% | 35% | 74.6% |
| O=C1CCC/C=C\C[C@H]2C=CC(=O)/C2=C/C[C@H](CCc2cccc(C(F)(F)F)c2)O1 | -28% (active) | -29.3% (active) | -42.1% (active) | -32% (active) | -6.2% (active) | -82% (active) | -74.4% (active) | -63.5% (active) |
| CCN(CC)CCNc1nc2ccccc2c2c(=O)c3cc(Cl)ccc3sc12 | 60.4% | 94% | 15.6% | 17.2% | 52.3% | 20.5% | 14.2% | 26.5% |
| O=c1n(Cc2ccc3ccccc3c2)ccn1Cc1ccc2ccccc2c1 | 55.5% | 92.4% | 107% | 102% | 97.6% | 70.6% | 103% | 96.4% |
| S=C(c1cccs1)N1CCN(c2cccc(Cl)c2)CC1 | 82.6% | 59.3% | 108% | 103% | 96.9% | 83.9% | 110% | 102% |
| C#Cc1cccc(NC(=O)c2ccc(NC(=O)C=C)cc2)c1 | 55.6% [8.25 µM] | 77% [8.25 µM] | 65.5% [8.25 µM] | 77.9% [8.25 µM] | 59% [8.25 µM] | 57.4% [8.25 µM] | 101% [8.25 µM] | 96.7% [8.25 µM] |
| COc1nc2ccccc2cc1-c1nc2c(cnn2-c2ccc(Br)cc2)c(=O)[nH]1 | 24.2% | 50% | -74.8% (active) | 19.5% | 22.1% | 23.1% | 51.1% | 18.3% |
| COc1cc(C(=O)/C=C/c2c(Cl)nc3sccn23)cc(OC)c1OC | 81.3% | 81.3% | 72.5% | 65.8% | 54.8% | 52.3% | 104% | 56.7% |
| NCCNc1nc2ccccc2c2c(=O)c3cc(F)ccc3sc12 | 88.7% | 92.5% | 58.6% | -29.1% (active) | 52.6% | 22% | 4.32% (active) | 34.5% |
